Molecules are shown by their SMILES. Several values for one entry are separate records, joined by “and”; a condition that tells them apart may be missing. Identical values can stand only once. Inconclusive results are not listed. Activity calls are given as the source filed them. Calls follow the shape of the dose curve; as a rule, active = well fitted activation curve with a large enough effect; inconclusive = small, poorly fitted or top-dose-only effect; inactive = no such curve, though single readings can be large or run the other way.
Potency is read from the fitted curve at half-maximal effect.

Sequence of Cellular tumor antigen p53 (Homo sapiens) (P04637 whole entry, looked up): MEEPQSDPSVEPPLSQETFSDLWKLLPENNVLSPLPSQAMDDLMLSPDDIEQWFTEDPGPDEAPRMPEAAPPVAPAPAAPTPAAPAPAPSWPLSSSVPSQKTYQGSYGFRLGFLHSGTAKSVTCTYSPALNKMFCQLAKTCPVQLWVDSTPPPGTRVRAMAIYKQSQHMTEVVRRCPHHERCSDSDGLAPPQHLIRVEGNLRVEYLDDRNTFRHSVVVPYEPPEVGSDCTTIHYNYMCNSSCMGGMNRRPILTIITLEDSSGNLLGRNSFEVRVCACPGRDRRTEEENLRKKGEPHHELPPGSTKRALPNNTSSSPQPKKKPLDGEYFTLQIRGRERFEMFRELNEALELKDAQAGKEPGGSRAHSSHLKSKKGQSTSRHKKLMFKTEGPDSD

This assay has as its target Cellular tumor antigen p53 (Homo sapiens) (UniProt P04637). The assay can be described thus: Primary qHTS for small molecule compounds that upregulate eGFP-tagged delta133p53alpha (in N-terminal) cells. (AID 2060322). Also: nearly all actives have a fitted effect of over 75% in size.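 As to activation: cells pre-induced with doxycycline then dosed without doxycycline; series mostly up to about 56 µM; 0% = DMSO vehicle and 100% = reference activator.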 The settings on record: NCI-H358 eGFP-delta133p53alpha fluorescence, 24 h; activation: stronger effect = higher value. The source says:
Assay Development and Screening Technology
National Center for Advancing Translational Sciences (NCATS),
National Institute of Health (NIH), Rockville, Maryland
Cellular senescence (CS) is one of the hallmarks of aging and age-related diseases. Senescent cells are characterized by an irreversible growth arrest, an increase in senescence-associated beta-galactosidase (SA-beta-gal) activity and p16INK4a expression, an activation of the DNA damage response pathways, and the emergence of a senescence-associated secretory phenotype (SASP).
Delta133p53alpha, a human/primate-specific p53 protein isoform, delays or inhibits the induction of CS and SASP in various types of human cells, including progeria-derived fibroblasts, primary normal astrocytes, and CD8+ T lymphocytes. Induction of delta133p53alpha with small molecule compounds may provide therapeutic opportunities for inhibition of senescence/SASP-associated pathologies in progeria syndromes, astrocyte-mediated neuroprotection in neurodegenerative diseases, and possibly prevention and treatment of a wider range of senescence- and aging-associated diseases.
Here we report the development and validation of a cell-based quantitative high throughput screening (qHTS) assay in 1,536-well format. This qHTS assay uses the NCI-H358 cell line with doxycycline-inducible expression of enhanced green fluorescent protein (eGFP)-tagged delta133p53alpha, which allows efficient and highly quantitative measurement of the protein levels.
PROTOCOL TABLE (as described by Inglese J, Shamu CE and Guy RK. 2007)
SEQUENCE No. (e.g., 1, 2, 3, etc.); […] (e.g., Cells, Incubation, Reagent, etc.); VALUE; DESCRIPTION.
1; Cells; 4uL; 800 doxycycline treated cells / well in doxycycline-free media, 1536-well black, clear-bottom low base Aurora microplates.
2; Compounds; 23 nL; Kalypsis pin tool (Wako) equipped with 1536-well pin heads, 5-azacytidine positive control.
3; Incubation; 24 hr; 37C, 5% CO2; 95% relative humidity.
4; Aspiration; 1x; BioTek EL406 washer dispenser (Agilent).
5; Fixing; 3.5% paraformaldehyde, BioTek EL406 washer dispenser (Agilent).
6; Washing; 1x PBS; BioTek EL406 washer dispenser (Agilent).
7; Nuclei staining; 1:1000 dilution of Hoechst 33342 (Thermofisher), BioTek EL406 washer dispenser (Agilent).
8; Incubation; 20 min; in the dark at room temperature.
9; Washing; 2x, 1x PBS (ThermoFisher), BioTek EL406 washer dispenser (Agilent).
10; Reagent; 10 uL; 1x PBS per well, sealed with clear adhesive tape.
NOTES (numbers refer to sequence numbers above).
1. NCI-H358 cells expressing eGFP-tagged delta133p53alpha were grown in T75 culture flasks and treated with doxycycline for 24h, at 10 ng/ml for eGFP-D133p53a cells (N-terminal cell) and 100 ng/ml for D133p53a-eGFP cells (C-terminal cells). Cells were trypsinized, counted using a Counted 3 Automated Cell Counter (Thermo Fisher), and diluted to a concentration of 200,000 cells/ml. A Multidrop Combi Reagent Dispenser (ThermoFisher) was used to dispense 800 cells/well in […] of doxycycline-free media, into 1536-well black/clear bottom low base plates (AuroraMicroplates).
2. After plating cells, 23 nl of compound library, DMSO vehicle control or positive control (5-azacytidine) were transferred by Pin Tool (Wako). The plate map layout was the same for each plate: (column 1) non-doxycycline treated cells + DMSO vehicle control; (column 2) doxycycline treated cells + DMSO vehicle control baseline; (column 3) doxycycline treated cells + positive control 57.5 uM final concentration 5-azacytidine; (column 4) doxycycline treated cells + serial dilution of 5-azacytidine, 16-point 1:2 titration spanning 1.8 nM to […] final concentration; (columns 5-48) doxycycline treated cells + titration of library compounds.
3. Cells were incubated at 37 °C, 5 % CO2, 95% RH with breathable metal lid for 24h.
4-10. […] After two washes, 10 ul of 1X PBS (Thermo Fisher) was dispensed to each well. Clear adhesive plate seals (VWR) were applied and plates stored at 4 °C.
11. […]
In general terms: Quantitative high-throughput screening tests each substance at several concentrations.
Regarding `CCC(C)C(=O)O[C@H]1C[C@](C)(O)[C@]23OC(C)(C)[C@H](C[C@H](OC(=O)c4ccccc4)[C@]2(COC(C)=O)[C@H]1OC(=O)C(C)CC)[C@H]3OC(C)=O` (stereo not given in full), the activation is 11.5% (inactive).

Take `C[C@H]1CC[C@@H]2N(C1)C[C@@H]1[C@H]([C@@H](O)[C@H](O)[C@]3(O)[C@H]1C[C@@]14OC5(O)[C@@H](C[C@@H](O)[C@@H]31)[C@]4(C)CC[C@@H]5O)[C@]2(C)O`: the activation was 0% (inactive). For `O=C1NC(Cc2c[nH]c3ccccc23)C(=O)NC1Cc1cnc[nH]1` (stereo not given), the activation is -5.36% (inactive).

`CC1CCC2(C(=O)OC3OC(CO)C(O)C(O)C3O)CCC3(C(=O)O)C(=CCC4C5(C)CCC(OC6OC(C)C(O)C(O)C6O)C(C)(C)C5CCC43C)C2C1C` (stereo not given): the activation was -10.7% (inactive). As for `C[C@@H](CN1CC(=O)NC(=O)C1)N1CC(=O)NC(=O)C1`, the activation was -3.95% (inactive) and 20.4% (inactive).

Turning to `O=C(O)c1cc(O)c2cccc(O)c2c1O[C@@H]1O[C@H](CO)[C@@H](O)[C@H](O)[C@H]1O`, the activation is -20.5% (inactive).

As to `CNC(=O)[C@H]1O[C@@H](n2cnc3c(NCc4ccc(N)cc4)ncnc32)[C@H](O)[C@@H]1O`, the activation is -32.5% (inactive).

In the case of `O=C(Nc1ccc(OC(F)(F)F)cc1)c1sccc1NCc1ccnc2ccccc12`, the activation is 27.4% (inactive). With `Nc1nc(OCc2ccccc2)c2[nH]cnc2n1`, the activation was 4.06% (inactive). On to `O=[N+]([O-])c1cc(Cl)ccc1S(=O)(=O)N1CCN(Cc2ccccc2)CC1`, for which the activation is 0.955% (inactive).

Take `CCCOc1ccc2c(c1)CC[C@@H]1[C@@H]2CC[C@]2(C)C(OC)CC[C@@H]12` (stereo not given in full): the activation is 0.565% (inactive). Take `COc1ccc(F)cc1-c1cc(NC(=O)[C@@H]2CCCNC2)ncc1Cl`: the Potency is 0.269 µM (active). Regarding `CC1(C)CC[C@]2(C(=O)O[C@@H]3O[C@H](CO)[C@@H](O)[C@H](O)[C@H]3O)CC[C@]3(C)C(=CCC4[C@@]5(C)C[C@@H](O)[C@H](O)[C@@](C)(CO)C5[C@H](O)C[C@]43C)C2[C@@H]1O` (stereo not given in full), the activation was -5.34% (inactive).

With `CCCCOc1cc(C(=O)OCCN(CC)CC)ccc1N`, the activation is -2.82% (inactive) and 0% (inactive). For the molecule `CC(C)(C)C1CCN(C(=O)n2ncc(C(O)(c3ccccc3)c3ccccc3)n2)CC1`, the activation was 6.21% (inactive). For the molecule `COc1cccc2c1[C@@H]1CN(CCCCn3c(=O)[nH]c4c(sc5ncc(-c6ccccc6)nc54)c3=O)C[C@@H]1CO2`, the activation was -97.6% (inactive). As to `COC1(CC(C)C)NC(=O)C(O)(Cc2ccccc2)NC1=O` (stereo not given), the activation was -16.8% (inactive). Still for that read-out and setting: the figure for `CO[C@H]1C[C@@H]2CC[C@@H](C)[C@@](O)(O2)C(=O)C(=O)N2CCCC[C@H]2C(=O)O[C@H]([C@H](C)C[C@@H]2CC[C@H](n3cnnn3)[C@H](OC)C2)CC(=O)[C@H](C)/C=C(\C)[C@@H](O)[C@@H](OC)C(=O)[C@H](C)C[C@H](C)/C=C/C=C/C=C/1C` is 1% (inactive). On to `N[C@@H](Cn1ccc(=O)c(O)c1)C(=O)O`, for which the activation is -3.82% (inactive) and -8.28% (inactive). Regarding `Cc1c(-c2cccc3c(CCCOc4cccc5ccccc45)c(C(=O)O)n(Cc4cccnc4)c23)c(COc2ccc(N3CCN([S+](=O)([O-])N(C)C)CC3)cc2)nn1C`, the activation was -39.2% (inactive).

In the case of `C/C(=C/CO)CC[C@H]1[C@]2(C)C[C@H](O)CC(C)(C)[C@H]2CC[C@]1(C)O`, the activation was -9.92% (inactive). With `COc1c(C(C)C)c(O)c(O)c2c1C(OC)[C@H]1OC(=O)[C@@]23CCCC(C)(C)[C@H]13` (stereo not given in full), the activation is -1.79% (inactive). Regarding `CCCCCCCCOc1ccc(C(=O)c2ccccc2)c(O)c1`, the activation was -2.82% (inactive).

Turning to `C[C@@H]1CN(Cc2ccccc2)C[C@H]1c1nc2c(cnn2C2CCOCC2)c(=O)[nH]1`, the activation was 18.8% (inactive). Consider `COC(c1ccccc1)(c1ccccc1)[C@H](Oc1nc(C)cc(C)n1)C(=O)O`, for which the activation was -19.8% (inactive) and -2.24% (inactive). With `NC1CCC(Nc2nc(Nc3ccc(C(=O)N4CCCCC4)cc3)c3ncn(-c4cccc(F)c4)c3n2)CC1` (stereo not given), the activation is -1.24% (inactive). For the molecule `CC1(C)S[C@H]2[C@H](NC(=O)[C@@H](N)c3ccc(O)cc3)C(=O)N2[C@@H]1C(=O)O`, the activation was -5.39% (inactive). Same read-out and setting: the figure for `Cc1cc(NC(=O)Nc2ccc(N(C)C)cc2)c2cc(F)cc(F)c2n1` is -0.105% (inactive); for `C[C@H](CCC(=O)O)[C@H]1CC[C@H]2[C@@H]3C[C@H](O)[C@@H]4C[C@H](O)CC[C@]4(C)[C@H]3CC[C@]12C` it is 1% (inactive); for `CC(=O)OC1CCC2(C)C(CCC3(C)C2CC=C2C4CC(C)(C)CCC4(C)CCC23C)C1(C)C(=O)O` (stereo not given) it is 27.7% (inactive). Still for that read-out and setting: the figure for `O=C1Nc2ccccc2-c2nc3ccccc3c(=O)n2-c2c(O)cccc21` is 23.2% (inactive). For `C=CC1=C(C(=O)O)N2C(=O)[C@@H](NC(=O)C(=NO)c3csc(N)n3)[C@H]2SC1`, the activation is -4.61% (inactive). Take `CCC(C(=O)OCCN(CC)CC)c1ccccc1` (stereo not given): the activation was -1.67% (inactive).

For the molecule `Cc1ccc(C(=O)Nc2cccc(C(F)(F)F)c2)cc1-c1ccc2nc(NCCN3CCOCC3)ncc2c1`, the Potency is 26.9 µM (active). Take `CC(C)NCC(O)c1ccc2ccccc2c1` (stereo not given): the activation was -2.82% (inactive).

Consider `COc1cc(/C=C/C(=O)O[C@H]2[C@@H]3C=CO[C@@H](O[C@@H]4O[C@H](CO)[C@@H](O)[C@H](O)[C@H]4O)[C@@H]3[C@@]3(CO)O[C@@H]23)ccc1O`, for which the activation is -2.29% (inactive). With `CCOc1ccc(S(=O)(=O)n2c(C)nc3ccccc32)cc1`, the activation was -4.33% (inactive). Turning to `C[C@@H]1O[C@@H](O[C@H]2[C@H](O)[C@@H](C(=O)O)O[C@@H](O[C@H]3CC[C@@]4(C)C(CC[C@]5(C)C4CC=C4C6CC(C)(C)CC[C@]6(C(=O)O)CC[C@]45C)C3(C)C)[C@@H]2O[C@@H]2O[C@H](CO)[C@@H](O)[C@H](O)[C@H]2O)[C@H](O)[C@H](O)[C@H]1O` (stereo not given in full), the activation is -2.29% (inactive). For `COC(=O)CC(O)C1OC(c2ccccc2)C(O)C1O` (stereo not given), the activation was -2.29% (inactive). On to `COc1cc(Cc2cnc(N)nc2N)c(C(C)C)cc1OC`, for which the activation is -15.2% (inactive).
